Records with an inconclusive call do not appear. Unmarked numbers belong to inactive results. Active and inactive are the calls of the source. The call rests on the fitted dose curve; in most records, active means well fitted inhibition curve with a large enough effect; inconclusive means small, poorly fitted or top-dose-only effect; inactive means no such curve, though single readings can be large or run the other way.
Each compound was assayed against Thioredoxin reductase 1, cytoplasmic (Rattus norvegicus) (UniProt O89049) (assay: qHTS Assay for Inhibitors of Mammalian Selenoprotein Thioredoxin Reductase 1 (TrxR1) (AID 488773; further: nearly all actives have a fitted effect of over 40% in size)). Details: purified TrxR1 enzyme activity; Potency: inhibition; series mostly up to 57.1 µM; activity change, negative = inhibition: at the top concentration.
Sequence of Thioredoxin reductase 1, cytoplasmic (Rattus norvegicus) (O89049 whole entry, looked up): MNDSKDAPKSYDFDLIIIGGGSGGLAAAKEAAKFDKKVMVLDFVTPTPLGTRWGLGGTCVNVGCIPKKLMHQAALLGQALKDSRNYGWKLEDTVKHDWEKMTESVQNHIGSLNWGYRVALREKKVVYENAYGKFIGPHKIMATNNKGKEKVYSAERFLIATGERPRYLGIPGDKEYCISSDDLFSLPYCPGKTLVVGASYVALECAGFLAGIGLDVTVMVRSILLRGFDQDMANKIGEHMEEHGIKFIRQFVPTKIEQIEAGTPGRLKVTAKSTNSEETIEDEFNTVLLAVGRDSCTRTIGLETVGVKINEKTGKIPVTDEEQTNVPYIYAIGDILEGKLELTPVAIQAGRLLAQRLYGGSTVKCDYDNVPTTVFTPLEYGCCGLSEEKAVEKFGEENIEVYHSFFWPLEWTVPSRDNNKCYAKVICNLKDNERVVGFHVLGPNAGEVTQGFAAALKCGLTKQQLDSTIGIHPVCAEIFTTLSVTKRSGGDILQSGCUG
Excerpt: The selenoprotein thioredoxin reductase (TrxR; EC 1.8.1.9) is a FAD containing homodimeric pyridine nucleotide-disulfide oxidoreductase with many cellular roles. Together with NADPH and its prime substrate thioredoxin (Trx), the enzyme forms the core of the Trx system. The mammalian Trx system exerts a wide spectrum of functions including redox regulation, antioxidant defense, regulation of transcription factors as well as support of cell growth and replication. Many of these functions involve the reduction of Trx, which may subsequently reduce a number of different substrates including ribonucleotide reductase, peroxiredoxins or NFkB. Mammalian TrxR itself also has a broad substrate specificity, reducing both protein and non-protein substrates, including low molecular weight compounds such as dehydroascorbate, lipoic acid, ubiquinone, and juglone. In addition, several drugs in clinical use for anticancer treatment are indeed known to target TrxR1.
This BioAssay is a validation of an NADPH fluorescence-based, dual-purpose qHTS rTrxR1 assay designed to find potential inhibitors and substrates of rTrxR1. For this particular BioAssay, actives are potential inhibitors. See related BioAssay for substrate data deposition.
Assay protocol: 2 uL of reagents (buffer in column 4 as negative control and 90 nM rTrxR1 in columns 1-3 and 5-48) were dispensed into Greiner black solid-bottom 1,536-well assay plates, followed by 1 uL of NADPH (400 uM final concentration) to each well. The plates were centrifuged at 1000 rpm for 15 seconds and subsequently incubated for 5 min at room temperature (~22 deg C) to allow for rTrxR1 reduction. Compounds (23 nL) were then transferred via Kalypsys pin tool equipped with 1536-pin array (10 nL slotted pins, V&P Scientific, San Diego, CA). In addition, a duplicate 2-fold serial dilution of the control compounds auranofin, a known gold-based TrxR1 inhibitor, and juglone (5-hydroxy-1,4-naphthoquinone), a natural TrxR1 substrate, were pin-transferred to columns 2 and 3, respectively. After incubation for 15 min at room temperature (~22 deg C), 1 uL of selenite (400 uM final concentration) were dispensed to each well. The plate was immediately transferred to a ViewLux high-throughput CCD imager (PerkinElmer), wherein kinetic measurements of NADPH fluorescence (Ex 340 nm, Em 450 nm) were acquired (8 minute kinetic read, see Table 1). Read 1 was utilized to assess the capacity of a compound to serve as an rTrxR1 substrate, i.e. a decrease in NADPH fluorescence compared to the no-compound background is an indication of a substrate behavior for that particular compound. For inhibitory activity of a compound, delta values, computed as the difference in fluorescence intensity between the first and last reads of an 8-minute time kinetic window, were used. All reagents were diluted in an assay buffer consisting of 50 mM Tris-HCl, pH 7.5, 2 mM EDTA, and 0.01% Tween-20.
Throughout the screen, reagent bottle and all liquid lines were made light-tight to minimize reagent degradation. All screening operations were performed on a fully integrated robotic system (Kalypsys, San Diego, CA) containing one RX-130 and two RX-90 anthropomorphic robotic arms (Staubli, Duncan, SC). Library plates were screened starting from the lowest and proceeding to the highest concentration, and a 'double-pinning' step of the highest concentration was required to access higher concentrations of compounds. Vehicle-only plates, with DMSO being pin-transferred to the columns 5-48, were inserted uniformly at the beginning and the end of each library in order to monitor and record any shifts in the background, which can be affected by reagent dispensers or loss in enzyme activity over time. Screening data were corrected, normalized, and concentration-effect relationships were derived by using publicly-available curve fitting algorithms developed in-house (http://ncgc.nih.gov/pub/openhts).
On the % scale 0 is the no-effect control and ±100 the full control effect; potency means the concentration at half of the fitted maximal effect.

Row | SMILES | activity change, negative = inhibition | Potency
1 | Fc1ccc(C(OCCCc2cnc[nH]2)c2ccc(F)cc2)cc1 | 4.53% | –
2 | CCCCCCCCCCCCCCCCCC(=O)NCC(COP(=O)([O-])OCC[N+](C)(C)C)OCC (stereo not given) | -5.1% | –
3 | CN(C)CCCO[C@@H]1[C@H]2OC(C)(C)O[C@H]2O[C@@H]1[C@H](O)CO | -6.27% | –
4 | OCC1O[C@H]([S-])[C@H](O)[C@@H](O)[C@@H]1O.[Au+] (stereo not given in full) | – | 75.2 nM (active)
5 | N[C@@H](CC(=O)O)C(=O)O | -8.64% | –
6 | Nc1ncnc2c1ncn2[C@@H]1O[C@H](COP(=O)(O)CP(=O)(O)OP(=O)(O)O)[C@@H](O)[C@H]1O | -6.28% | –
7 | CCCn1c(=O)c2[nH]c(-c3ccc(OCC(=O)NCCN)cc3)nc2n(CCC)c1=O | 2.85% | –
8 | CN1CCc2cc(O)c(O)cc2C(c2ccccc2)C1 (stereo not given) | -26.6% | –
9 | CC(N)C(=O)OC(C)(C)Cc1ccc(Cl)cc1 (stereo not given) | 3.96% | –
10 | CCCN(CC1CC1)c1nc(C)nc(Nc2c(Cl)cc(Cl)cc2Cl)c1Cl | -7.99% | –
11 | O=c1[nH]c2cc(Cl)c(Cl)cc2[nH]c1=O | -10.6% | –
12 | CC1CN(S(=O)(=O)c2cccc3cnccc23)CCN1 (stereo not given) | -13.7% | –
13 | O=c1[nH]c2cc(C(F)(F)F)ccc2n1-c1cc(C(F)(F)F)ccc1O | -10.9% | –
14 | COc1ccccc1CNCCCCCCNCCCCCCCCNCCCCCCNCc1ccccc1OC | -1.72% | –
15 | O=C(O)CNC(=O)C(CS)Cc1ccccc1 (stereo not given) | -9.2% | –
16 | O=C(Nc1ccccc1)c1cc([N+](=O)[O-])ccc1Cl | -4.88% | –
17 | O=[N+]([O-])c1ccc(CSc2ncnc3c2ncn3[C@@H]2O[C@H](CO)[C@@H](O)[C@H]2O)cc1 | -9.95% | –
18 | CC(COc1ccc(/C=C/c2ccccc2)cc1)[N+](C)(C)C (stereo not given) | -7.11% | –
19 | O=C1NC(O)=NC1(c1ccccc1)c1ccccc1 | 31.1% | –
20 | CNC(=O)[C@H]1O[C@@H](n2cnc3c(NCc4cccc(I)c4)ncnc32)[C@H](O)[C@@H]1O | 3% | –

Row | SMILES | activity change, negative = inhibition | Potency
21 | CCOC(=O)N1CCN(/[N+]([O-])=N/Oc2ccc([N+](=O)[O-])cc2[N+](=O)[O-])CC1 | – | 6700 nM (active)
22 | OC[C@H]1O[C@@H](n2cnc3c(Nc4ccccc4)ncnc32)[C@H](O)[C@@H]1O | -2.24% | –
23 | O=C(CCCCCN1CCN(c2ccccc2-c2ccccc2)CC1)NC1CCCc2ccccc21 (stereo not given) | 3.99% | –
24 | CCCCN1CCC(n2c(=O)[nH]c3ccccc32)CC1 | -11% | –
25 | O=P(O)(O)C(Cl)(Cl)P(=O)(O)O | 6.9% | –
26 | O=C1O/C(=C/Br)CCC1c1cccc2ccccc12 (stereo not given) | – | 2670 nM (active)
27 | Clc1ccc(N2CCN(Cc3c[nH]c4ncccc34)CC2)cc1 | -2.59% | –
28 | Nc1nc(Cl)nc2c1ncn2[C@@H]1O[C@H](CO)[C@@H](O)[C@H]1O | -5.63% | –
29 | COc1cc(C(O)CO)ccc1OS(=O)(=O)O (stereo not given) | -8.97% | –
30 | CCCCC#Cc1nc(NC)c2ncn([C@@H]3O[C@H](CO)[C@@H](O)[C@H]3O)c2n1 | 0.714% | –
31 | CSc1nc(N)c2ncn([C@@H]3O[C@H](COP(=O)(O)OP(=O)(O)OP(=O)(O)O)[C@@H](O)[C@H]3O)c2n1 | -0.104% | –
32 | S=C(S)OC1CC2CC1C1CCCC21 (stereo not given) | -15.7% | –
33 | CC(C)NCC(O)COc1cccc2ccccc12 (stereo not given) | -11.1% | –
34 | C[C@@H](NC(=O)/C(C#N)=C/c1ccc(O)c(O)c1)c1ccccc1 | -11.2% | –
35 | NC[C@H]1O[C@@H](n2cnc3c(N)ncnc32)[C@H](O)[C@@H]1O | 4.24% | –
36 | NC(N)=NC(=O)c1nc(Cl)c(N2CCCCCC2)nc1N | -17.3% | –
37 | O=C1/C(=C/c2ccsc2)CC/C1=C\c1cccs1 | -21.1% | –
38 | O=c1[nH]c2cc([N+](=O)[O-])c([N+](=O)[O-])cc2[nH]c1=O | -11.9% | –
39 | CCCCCCCCCCCCCCCC(=O)OC(CC(=O)O)C[N+](C)(C)C (stereo not given) | -3.56% | –
40 | Cc1ccccc1CNc1ncnc2c1ncn2C1OC(CO)C(O)C1O (stereo not given) | -8.28% | –

Reference: PubChem BioAssay (NCATS)
